Tested on: Vero E6 infected with SARS-CoV-2
Assay: inhibition of SARS-CoV-2 cytopathic effect; higher = more antiviral protection, active = above 15
Conditions: 48 h

Measured: inhibition of SARS-CoV-2 cytopathic effect

CCc1nc(C)ccc1O [emoxipin]
inactive: 1 nM 1.2% | 8.33 nM 3.95% | 100 nM 1.53% | 833.33 nM 0.68% | 10000 nM 1.33%

O=C(CCBr)N1CCN(C(=O)CCBr)CC1 [pipobroman]
inactive: 1 nM 0.26% | 8.33 nM -0.92% | 100 nM -3.06% | 833.33 nM -6.9% | 10000 nM -3.48%

CC(C)N(CCCNC(=O)Nc1ccc(C(C)(C)C)cc1)C[C@H]1O[C@@H](n2cc(Br)c3c(N)ncnc32)[C@H](O)[C@@H]1O
inactive: 1 nM 0.32% | 8.33 nM 9.52% | 100 nM -1.5% | 833.33 nM -1.25% | 10000 nM 0.03%

OC[C@H]1O[C@@H](O[C@@H]2[C@H](O)[C@@H](O)[C@H](O[C@H]3[C@H](O)[C@@H](O)C(O)O[C@@H]3CO)O[C@@H]2CO)[C@H](O)[C@@H](O)[C@H]1O (stereo not given in full) [4-galactosyllactose]
inactive: 1 nM -1.88% | 8.33 nM -2.42% | 100 nM 1.58% | 833.33 nM 0.18% | 10000 nM -0.03%

CC(C)[C@@H](CN1CC[C@@](C)(c2cccc(O)c2)[C@@H](C)C1)NC(=O)[C@H]1Cc2ccc(O)cc2CN1
inactive: 1 nM -0.76% | 8.33 nM 1.45% | 100 nM -1.62% | 833.33 nM -1.16% | 10000 nM -4.59%

NC(=O)CN1Cc2ccccc2OC1=O [caroxazone]
inactive: 1 nM 1.09% | 8.33 nM -3.02% | 100 nM -3.19% | 833.33 nM -4.05% | 10000 nM -0.94%
